# The panel holds about 79,000 compounds, 15% with a hit somewhere; the sample as a whole holds those more often. Values without a mark were called inactive. The source made the active and inactive calls. No stated cut-off is given here; in the data, active means growth inhibition above about 70%; inactive means the rest.
# What was measured:
# [1] = NCI Yeast Anticancer Drug Screen. Data for the rad50 strain (AID 155);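 further: 0% = growth of vehicle-only cultures of the same strain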; conditions: S. cerevisiae rad50 strain growth inhibition, active compounds read high
# Method in brief: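 Readout: growth inhibition relative to vehicle-treated cultures. Compound exposure was carried out in a genetically defined yeast strain deficient in DNA damage repair.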
# [2] = NCI Yeast Anticancer Drug Screen. Data for the mec2-1 strain (AID 157); conditions: S. cerevisiae mec2-1 strain, active compounds read high
# Method in brief: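 Each compound was tested on mec2-1 yeast, a strain altered in DNA damage repair or cell cycle control. Growth inhibition is reported relative to vehicle.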
# [3] = NCI Yeast Anticancer Drug Screen. Data for the sgs1 mgt1 strain (AID 161);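 further: 0% = growth of cultures given vehicle only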; conditions: S. cerevisiae sgs1 mgt1 strain, active compounds read high
# Method in brief: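 Read-out: growth inhibition vs vehicle controls. Cells: mutant yeast strain deficient in DNA damage repair.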
# [4] = NCI Yeast Anticancer Drug Screen. Data for the cln2 rad14 strain (AID 165);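 further: 0% = growth equal to vehicle treated cultures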; conditions: S. cerevisiae cln2 rad14 strain, active compounds read high
# Method in brief: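 Test compounds were added to cln2 rad14 yeast cultures; inhibition of growth was then determined by comparison with vehicle treatment.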
# [5] = NCI Yeast Anticancer Drug Screen. Data for the bub3 strain (AID 167); conditions: S. cerevisiae bub3 mutant strain, active compounds read high
# Method in brief: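 Readout: yeast growth inhibition, expressed relative to vehicle-only wells. The test organism is a mutant strain from a panel with lesions in DNA repair or checkpoint genes.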
# [6] = NCI Yeast Anticancer Drug Screen. Data for the mlh1 rad18 strain (AID 175); conditions: S. cerevisiae mlh1 rad18 strain growth inhibition, active compounds read high
# Method in brief: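 Inhibition values reflect reduced growth of mutant yeast versus vehicle-treated controls following compound exposure; the mutations affect DNA damage repair.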
# [7] = at 5.0 µM (retest, dose inferred, filed as 0.5)
# [8] = at 50.0 µM (retest, dose inferred, filed as 5.0)
SMILES,"growth inhibition [1, 7]","growth inhibition [1, 8]",growth inhibition ([1]; at 50.0 µM),"growth inhibition [2, 7]","growth inhibition [2, 8]",growth inhibition ([2]; at 50.0 µM),"growth inhibition [3, 7]","growth inhibition [3, 8]",growth inhibition ([3]; at 50.0 µM),"growth inhibition [4, 7]","growth inhibition [4, 8]",growth inhibition ([4]; at 50.0 µM),"growth inhibition [5, 7]","growth inhibition [5, 8]",growth inhibition ([5]; at 50.0 µM),"growth inhibition [6, 7]","growth inhibition [6, 8]",growth inhibition ([6]; at 50.0 µM)
NC(Cc1ccccc1)c1ccc2cccc3c2c1CC3 (configuration not stated),-5%,4%,0.3%,-5%,8%,33.8%,-2%,25%,5.55%,-6%,-1%,-4.25%,-2%,9%,21.1%,-2%,34%,51.5%
CCC(C)c1ccc(O)c(C(C)c2ccccc2)c1 (configuration not stated),44%,70% (active),89.6% (active),41%,68%,92.2% (active),19%,97% (active),92.9% (active),49%,101% (active),90.3% (active),15%,100% (active),91% (active),40%,61%,90.5% (active)
CCC(=O)/C(=C\c1ccccc1)C(=O)C(C)CN(C)C (configuration not stated),9%,23%,7%,13%,16%,17.6%,12%,16%,26.6%,20%,25%,25.8%,10%,15%,33.8%,16%,24%,51.8%
COc1cccc2c1C(=O)c1c(O)c3c(c(O)c1C2=O)CC(O)(C(C)=O)CC3OC1OC(COC(C)=O)C(OC(C)=O)C(OC(C)=O)C1OC(C)=O (configuration not stated),5%,58%,95.5% (active),49%,30%,97.5% (active),3%,33%,97.8% (active),5%,8%,97.2% (active),2%,83% (active),98.9% (active),3%,59%,98% (active)
CC1(C)CC[C@]2(C(=O)O)CC[C@]3(C)C(=CC[C@@H]4[C@@]5(C)C[C@H](O)[C@H](O)[C@@](C)(C(=O)O)[C@@H]5CC[C@]43C)[C@@H]2C1,100% (active),99% (active),91.2% (active),100% (active),100% (active),94.1% (active),99% (active),99% (active),92.7% (active),99% (active),99% (active),92% (active),99% (active),99% (active),92% (active),100% (active),100% (active),88.7% (active)
O=C(O)Cc1ccc2ccccc2c1-c1ccccc1,-1%,93% (active),86.7% (active),-11%,93% (active),91.8% (active),2%,-19%,85% (active),-3%,98% (active),95% (active),-11%,92% (active),94.7% (active),-20%,94% (active),90.2% (active)
CCC(c1ccc(Cl)cc1)C(C#N)c1ccc(Cl)cc1 (configuration not stated),10%,55%,84.3% (active),-1%,33%,61.5%,-3%,46%,68.1%,-8%,12%,11.4%,6%,44%,41.8%,2%,52%,76.4% (active)
Cc1ccc(S(=O)(=O)Oc2ccc(C(C)(C)C)cc2Cl)cc1,-8%,-11%,-5.5%,-22%,-25%,2%,11%,3%,9.35%,-3%,-3%,-7.7%,1%,-1%,11.4%,20%,0%,14.4%
COc1cccc(/C=C/C(C)=O)c1OC,2%,35%,76% (active),4%,8%,13.9%,-1%,3%,24.5%,-4%,4%,21.9%,-2%,-1%,5.2%,-4%,7%,37.5%
CCN(CC)CCCOC(=O)C(c1ccccc1)C1CCCCC1 (configuration not stated),4%,63%,88.5% (active),11%,71% (active),67.5%,22%,94% (active),90.7% (active),13%,41%,88.5% (active),16%,83% (active),94.1% (active),41%,97% (active),98% (active)
O=c1c(-c2ccccc2)c(-c2ccccc2)c1=O,-98%,84% (active),97.7% (active),-37%,89% (active),96.2% (active),-36%,77% (active),63.1%,-49%,76% (active),95.3% (active),-38%,84% (active),96.8% (active),-85%,69%,85.5% (active)
CCCC1=C(c2ccccc2)C(O)(c2ccccc2)C(CCC)C1=O (configuration not stated),0%,46%,97.8% (active),4%,47%,96.4% (active),0%,37%,96.2% (active),-9%,19%,95.3% (active),-3%,69%,93.3% (active),4%,47%,95.8% (active)
CC1CCN(CCOC(=O)C(c2ccccc2)C2C=CCCC2)C1C (configuration not stated),16%,59%,81.1% (active),45%,71% (active),58.9%,53%,80% (active),84.5% (active),16%,53%,86.9% (active),16%,50%,62%,54%,78% (active),77.5% (active)
CCCCCCCCCCCCCCCCCC(=O)OC(C)CCC1CCCO1 (configuration not stated),4%,-6%,26.4%,1%,0%,12.8%,5%,11%,5.9%,5%,3%,0.1%,1%,-2%,-5.95%,1%,-58%,13%
CCc1cc(/C=C\c2ccnc3ccccc23)ccc1N(C)C,-1%,99% (active),98.2% (active),-17%,91% (active),98.4% (active),-1%,95% (active),98.3% (active),-12%,81% (active),93.5% (active),-6%,93% (active),98.1% (active),-8%,97% (active),98% (active)
CCCCCCCCCCCC(=O)c1c(O)c2ccccc2oc1=O,6%,-4%,54.1%,45%,28%,44.4%,21%,-8%,71.2% (active),-14%,-7%,22.3%,0%,-21%,43.8%,-4%,-4%,68%
COC(=O)c1ccc(OCCC(=O)CCl)cc1,0%,56%,99.5% (active),1%,52%,99.8% (active),3%,55%,99.7% (active),4%,31%,69.1%,11%,67%,99.6% (active),2%,72% (active),97.8% (active)
O=C(O)Cc1ccc2c(c1O)C(=O)c1ccccc1C2=O,1%,20%,89.3% (active),0%,31%,67.2%,1%,28%,78.8% (active),-2%,7%,57.5%,0%,50%,65.9%,0%,29%,74.1% (active)
Cc1ccccc1NC(=O)Cc1csc(N=Nc2c(O)[nH]c3ccccc23)n1,18%,17%,-33.6%,1%,1%,-42.9%,1%,-2%,-6.95%,9%,-6%,-12.1%,25%,25%,-11.1%,15%,17%,-27.7%

# Reference: PubChem BioAssay (NCI)
